# Reference: the supplement of paper PMC6555819
# Assays:
# Experiment in all cases: PBM binding z-score (relative to random genomic background probes); higher = stronger binding; sequences stand for … in GC…GCGATTGACAGCGTAGAATGAAGG
# [1] = system: FXR:RXRa (NR concentration 270 nM, RXRa partner concentration 90 nM)
# Procedure, shortened: (§1)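 Random background probes are the reference for binding z-scores. These scores derive from regression-normalized fluorescence on custom Agilent 4×180K protein-binding microarrays incubated 1 h with ligand-free nuclear receptor dimers. Binding was detected with antibodies against each partner (one per run).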
# [2] = system: LXRa:RXRa (NR concentration 270 nM, RXRa partner concentration 90 nM)
# Procedure, shortened: as §1
# [3] = system: LXRa homodimer (NR concentration 270 nM)
# Procedure, shortened: as §1
# [4] = system: LXRb:RXRa (NR concentration 270 nM, RXRa partner concentration 90 nM)
# Procedure, shortened: as §1
# [5] = system: LXRb homodimer (NR concentration 270 nM)
# Procedure, shortened: as §1
# [6] = system: PPARa:RXRa (NR concentration 270 nM, RXRa partner concentration 90 nM)
# Procedure, shortened: as §1
# [7] = system: PPARg:RXRa (NR concentration 180 nM, RXRa partner concentration 90 nM)
# Procedure, shortened: as §1
# [8] = system: PPARg:RXRa 270nM:90nM, anti-RXR (NR concentration 270 nM, RXRa partner concentration 90 nM)
# Procedure, shortened: as §1
# [9] = system: PPARg:RXRa 30nM:10nM, anti-RXR (NR concentration 30 nM, RXRa partner concentration 10 nM)
# Procedure, shortened: as §1
# [10] = system: PPARg:RXRa 90nM:30nM, anti-RXR (NR concentration 90 nM, RXRa partner concentration 30 nM)
# Procedure, shortened: as §1
# [11] = system: PPARg:RXRa DBDmut IVT, anti-RXR (DBD mutation: RXRa K156A/R161A, NR concentration 270 nM, RXRa partner concentration 90 nM)
# Procedure, shortened: as §1
# [12] = system: PPARg:RXRa IVT, anti-PPARg (NR concentration 270 nM, RXRa partner concentration 90 nM)
# Procedure, shortened: as §1
# [13] = system: PPARg DBDmut:RXRa IVT, anti-PPARg (DBD mutation: PPARg1 K132A/R137A, NR concentration 270 nM, RXRa partner concentration 90 nM)
# Procedure, shortened: as §1
# [14] = system: PPARg DBDmut IVT, anti-PPARg (DBD mutation: PPARg1 K132A/R137A, NR concentration 270 nM)
# Procedure, shortened: as §1
# [15] = system: PPARg homodimer (NR concentration 180 nM)
# Procedure, shortened: as §1
# [16] = system: PXR:RXRa (NR concentration 270 nM, RXRa partner concentration 90 nM)
# Procedure, shortened: as §1
# [17] = system: PXR homodimer (NR concentration 270 nM)
# Procedure, shortened: as §1
# [18] = system: RARa:RXR (NR concentration 270 nM, RXRa partner concentration 90 nM)
# Procedure, shortened: as §1
# [19] = system: RARa homodimer (NR concentration 270 nM)
# Procedure, shortened: as §1
# [20] = system: RARb:RXRa (NR concentration 270 nM, RXRa partner concentration 90 nM)
# Procedure, shortened: as §1
Sequence,PBM binding z-score [1],PBM binding z-score [2],PBM binding z-score [3],PBM binding z-score [4],PBM binding z-score [5],PBM binding z-score [6],PBM binding z-score [7],PBM binding z-score [8],PBM binding z-score [9],PBM binding z-score [10],PBM binding z-score [11],PBM binding z-score [12],PBM binding z-score [13],PBM binding z-score [14],PBM binding z-score [15],PBM binding z-score [16],PBM binding z-score [17],PBM binding z-score [18],PBM binding z-score [19],PBM binding z-score [20]
ATCTCTAGGTAAGGATAGTTCAGTGAATGCAAAT,0.343,0.874,0.613,0.271,0.693,0.427,0.279,0.182,0.215,0.134,1.23,1.1,0.846,0.942,0.983,0.619,0.997,0.17,1.04,0.741
CTCGAAATGTCGGTTGAGGTGAGTATACGGATAA,0.47,-0.279,-0.308,-0.214,0.0912,0.0141,0.0414,0.218,0.0305,-0.0265,-0.0159,0.503,0.298,0.408,0.0152,0.0277,-0.637,0.341,-0.1,0.334
TCGAGTAGGTCAGGGGCATTCAGAATGGCGTCGA,2.3,1.52,-0.495,1.9,-0.546,3.41,4.73,4.8,2.48,4.21,4.91,5.07,-0.408,-0.403,1.33,1.2,-0.323,1.44,-0.681,3.39
CGAACGGGGGCATGAGTTGATAGCAAATGCCGAT,3.26,2.81,0.42,4.42,6.73,3.99,2.63,4.68,2.82,3.84,3.7,5.31,8.66,10,2.78,3.06,1.34,2.78,0.977,2.79
GCAGACAGGTGAAACGCAGGTAACGCAGGGTGGC,-0.151,-0.229,-0.631,-0.357,-1.09,0.749,0.665,-0.038,-0.74,-0.0828,0.691,0.737,-0.603,-0.805,-0.678,-0.552,-0.857,0.395,-0.862,0.76
CCGACTGGGGCATAAGGCTACCATAAGCCAGCCC,-0.264,-0.169,-0.35,-0.67,-1.17,0.356,1.55,2.13,0.339,1.84,2.4,2.19,-1.08,-1.23,0.226,-0.731,-0.51,-0.184,0.133,0.337
AGTCAAACTTCATCTAGGTAACGTAAGATATGCT,-0.0376,-0.223,-0.295,0.127,0.1,-0.0609,0.882,0.333,0.414,0.33,0.952,1.7,1.48,0.721,-0.505,-0.365,0.02,-0.125,0.222,0.212
CTGACTGGGGCATAAGGTTACCATAAGCCAGCCC,0.671,2.05,0.0158,1.61,-0.345,2.69,3.2,3.99,2.16,3.9,4.6,4.79,0.707,-0.07,1.02,0.767,-0.461,1.62,-0.242,1.94
TCTTGTAGATCAAGCAGGTTAAGGAAGCCTGAGT,0.133,0.211,-0.315,0.139,-0.226,0.674,-0.544,1.08,2.6,1.8,1.51,0.345,0.213,-0.0431,-0.0432,0.142,0.105,0.407,-0.315,0.0755
CCTGCTAGGTCAATGGTGAGCTAAAGCAGCTCGC,2.56,1.58,-0.54,0.808,-0.0982,2.57,2.46,2.99,1.2,2.5,4.2,3.22,-0.736,-0.744,0.822,0.37,-0.961,1.09,-0.333,3.51
GCTAGCAGGCCATTTGAGTCACTCAATGACGGGC,-0.524,-0.643,-0.699,-1.05,-0.622,-0.463,0.311,-0.7,-0.625,-0.728,0.829,-0.00694,-0.509,-2.18,-0.951,-0.369,-0.961,-0.381,-1.15,0.073
ATCTCTAGGTAATAGTTCAGTGAATCCCGAGGAT,0.178,0.499,0.496,0.482,0.778,3.1,5.39,6.33,5.08,6.63,2.36,2.79,1.15,2.02,1.07,0.458,0.386,0.192,1.4,1.16
TCATATAGGTACAGGTGAAAGTCGAACGATATGA,0.652,0.533,-0.0804,0.777,-0.304,1.62,1.23,2.41,3.76,2.76,2.01,1.83,1.45,1.06,0.632,0.509,-0.0466,0.718,0.84,0.896
CGTCCAAGGTCAAGGTCAGTGAAAGAGACTCGAA,7.52,5.66,1.09,4.51,0.985,6.12,6.53,6.21,2.56,4.65,3.52,4.76,0.429,0.164,4.38,4.81,1.28,5.07,1.75,5.75
